Source: PubChem BioAssay (EPA / NIEHS)
Inconclusive results are not listed. Calls of active or inactive are those of the source. The calls were made as follows, unless noted: active = hit-call score of the fitted dose curve at least 0.9, where 1 is the maximum; inactive = score below 0.9.

Experiments:
[1] = CCTE_Shafer_MEA_acute_burst_duration_mean: CCTE's Neural Acute Assay for Mean Burst Duration, Shafer Lab (AID 2284014);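 also: hits are decreases in mean burst duration relative to DMSO controls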
How it was run: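 Read-out is the per-well percent change in mean burst duration (first to last spike within a single-electrode burst) between 40-min recordings before and after compound. Cultures were primary rat cortical neurons on MEAs, dosed at 0.03-40 uM on DIV 13 or 15.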

[2] = CCTE_Shafer_MEA_acute_interburst_interval_mean: CCTE's Neural Acute Assay for Mean Interburst Interval, Shafer Lab (AID 2284016);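 also: percent change of mean interburst interval versus each well's own pre-dose baseline; curves fitted for decrease in interburst interval relative to DMSO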
How it was run: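 Rat primary cortical neurons on 48-well MEAs at DIV 13 or 15 were exposed acutely to 0.03-40 uM. Spikes detected at 8x rms noise, 37 C. Mean interburst interval from 40 min recordings expressed as percent change from 40 min pre-treatment baseline.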

[3] = CCTE_Shafer_MEA_acute_burst_percentage_mean: CCTE's Neural Acute Assay for Percentage of Spikes in a Burst, Shafer Lab (AID 2284017);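 also: curve fitted for loss of signal so potency reflects decreased burst percentage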
How it was run: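 Primary rat cortical neurons on 48-well MEA plates, treated on DIV 13 or 15 at 0.03-40 uM. Spikes detected at 8x rms noise at 37C; percent change from 40-min baseline to 40-min post-dose recording, fitted versus DMSO.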

[4] = CCTE_Shafer_MEA_acute_burst_percentage_std: CCTE's Neural Acute Assay for Standard Deviation of Burst Percentage, Shafer Lab (AID 2284018);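 also: fitted in the negative direction so actives lower burst percentage SD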
How it was run: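 Value is percent change from baseline in the across-electrode SD of spikes-in-bursts percentage, wells with >/= 10 active electrodes. Acute 40-min exposure to 0.03-40 uM on DIV 13 or 15 rat cortical cultures, recorded at 37 C after 40-min baseline.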

[5] = CCTE_Shafer_MEA_acute_per_network_burst_spike_number_mean: CCTE's Neural Acute Assay for Average Number of Spikes in a Network Burst, Shafer Lab (AID 2284019)
How it was run: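 Read-out is mean spike count per network burst, taken as percent change between a 40-min pre-exposure and a 40-min post-exposure recording per well. Rat primary cortical neurons on MEAs at 37 C, DIV 13 or 15; compounds at 0.03-40 uM.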

[6] = CCTE_Shafer_MEA_acute_per_network_burst_spike_number_std: CCTE's Neural Acute Assay for Standard Deviation of Number of Spikes in a Network Burst, Shafer Lab (AID 2284020);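 also: fitted for decrease in spike-number SD versus DMSO so actives lower it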
How it was run: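 Spontaneous network activity of primary rat cortical neurons is recorded extracellularly before and after a 40-min compound exposure (0.03-40 uM) at 37 C. The endpoint is the well's percent change in burst spike-number SD.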

[7] = CCTE_Shafer_MEA_acute_network_burst_percentage: CCTE's Neural Acute Assay for Percentage of Network Bursts, Shafer Lab (AID 2284022);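 also: curves fitted for loss so actives lower network burst percentage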
How it was run: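 Primary rat cortical neurons on 16-electrode MEA wells, treated on DIV 13 or 15 with compound (0.03-40 uM); 40-min baseline and 40-min post-exposure recordings at 37 C. Value is percent change in spikes within network bursts versus baseline, DMSO negative control.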

[8] = CCTE_Shafer_MEA_acute_cross_correlation_area: CCTE's Neural Acute Assay for Area of Cross Correlation, Shafer Lab (AID 2284024);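 also: area under pooled inter-electrode spike cross-correlation near zero lag as percent change from own baseline; curves fitted for loss of cross-correlation area so actives lower synchrony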
How it was run: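 Primary rat cortical neurons on 48-well MEA plates (16 electrodes/well) were recorded 40 min at baseline on DIV 13 or 15, then 40 min with compound (0.03-40 uM) at 37 C; cross-correlation area expressed as percent change from baseline.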

[9] = CCTE_Shafer_MEA_acute_cross_correlation_HWHM: CCTE's Neural Acute Assay for Cross Correlation at Half Width at Half Maximum, Shafer Lab (AID 2284026);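 also: percent change per well from pre-dose baseline in spike cross-correlogram half width; hits are a decrease in cross-correlogram half width relative to DMSO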
How it was run: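 Primary rat cortical neurons on 16-electrode MEA wells; 40-min baseline on DIV 13 or 15, then 40-min recording with compound (0.03-40 uM) at 37 C. HWHM of spike cross-correlogram expressed as percent change from baseline per well, DMSO reference.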

[10] = CCTE_Shafer_MEA_acute_synchrony_index: CCTE's Neural Acute Assay for Synchrony, Shafer Lab (AID 2284027);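 also: network synchrony index of spontaneous spiking in primary rat cortical neurons on MEAs; fitted for loss of signal so actives lower synchrony relative to DMSO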
How it was run: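 Spontaneous firing of mature rat cortical networks is captured extracellularly on microelectrode arrays at 37 C, with wells needing ≥10 active electrodes. Each compound (0.03-40 uM) is judged by the change in synchrony index from baseline over 40 min.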

[11] = CCTE_Shafer_MEA_acute_AB: CCTE's Alamar Blue Assay for Cytotoxicity in the Neural Acute Assay, Shafer Lab (AID 2284069; active = hit-call score of the fitted dose curve at least 0.9, where 1 is the maximum;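 also: active compounds lower the viability signal compared with DMSO wells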)
How it was run: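 Primary rat cortical neurons on MEA plates, exposed acutely after baseline recording on day 13 or 15 post-plating. Viability by CellTiter Blue resazurin reduction (1:6 reagent dilution), fluorescence 544/590 nm; loss of signal versus DMSO.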

[12] = CCTE_Shafer_MEA_acute_LDH: CCTE's Lactate Dehydrogenase Assay for Cytotoxicity in the Neural Acute Assay, Shafer Lab (AID 2284086; active = hit-call score of the fitted dose curve at least 0.9, where 1 is the maximum;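 also: active means LDH release rises above DMSO vehicle level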)
How it was run: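 Released lactate dehydrogenase, read at 490 nm, indicated cytotoxicity after acute 40-min compound treatment of rat cortical neuron networks grown on 48-well MEA plates.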

[13] = read-out: Monokine induced gamma interferon (MIG), CXCL9 (gene 4283); assay: BSK_KF3CT_MIG: BioMAP Diversity Plus: KF3CT Assay for Monokine induced gamma interferon (MIG) Biomarker Activity (AID 2284248); conditions: primary human keratinocytes with fibroblasts
How it was run: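 Human keratinocyte plus foreskin fibroblast primary co-culture dosed with test chemical for 24 h; MIG level measured by ELISA and fitted in the positive direction against DMSO as baseline.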

[14] = read-out: Collagen I, COL1A1 (gene 1277); assay: BSK_hDFCGF_CollagenI: BioMAP Diversity Plus: hDFCGF Assay for Collagen I Biomarker Activity (AID 2284250); conditions: primary human foreskin fibroblasts
How it was run: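 Cells were primary human foreskin fibroblasts treated for 24 h. Collagen I levels were then determined by ELISA and compared against DMSO controls.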

[15] = read-out: Interferon-inducible T-cell alpha chemoattractant (ITAC), CXCL11 (gene 6373); assay: BSK_hDFCGF_ITAC: BioMAP Diversity Plus: hDFCGF Assay for Interferon-inducible T-cell alpha chemoattractant (ITAC) Biomarker Activity (AID 2284251); conditions: primary human foreskin fibroblasts
How it was run: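 Fibroblasts (human foreskin, primary) are treated with chemical, cultured 24 h, then assayed for I-TAC by ELISA. Overt toxicity is checked in parallel cultures by sulforhodamine B staining of total protein at the same time point.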

[16] = read-out: Plasminogen activator inhibitor-1 (PAI1), SERPINE1 (gene 5054); assay: BSK_KF3CT_PAI1: BioMAP Diversity Plus: KF3CT Assay for Plasminogen activator inhibitor-1 (PAI1) Biomarker Activity (AID 2284252); conditions: primary human keratinocytes with fibroblasts
How it was run: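 Signal is PAI-1 detected by ELISA in a human skin-derived keratinocyte/fibroblast co-culture, 24 h after dosing; DMSO served as negative control and baseline.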

[17] = read-out: Interleukin-8 (IL8), CXCL8 (gene 3576); assay: BSK_KF3CT_IL8: BioMAP Diversity Plus: KF3CT Assay for Interleukin-8 (IL8) Biomarker Activity (AID 2284254); conditions: primary human keratinocytes with fibroblasts
How it was run: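 Human primary keratinocyte plus foreskin fibroblast co-culture dosed with test chemicals; IL-8 measured by ELISA 24 h after dosing. Activity fitted in the positive direction relative to DMSO negative control.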

[18] = read-out: Intercellular Adhesion Molecule 1 (ICAM1), ICAM1 (gene 3383); assay: BSK_BE3C_ICAM1: BioMAP Diversity Plus: BE3C Assay for Intercellular Adhesion Molecule 1 (ICAM1) Biomarker Activity (AID 2284278); conditions: primary human bronchial epithelial cells;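 also: cell-surface ICAM-1 protein level quantified by ELISA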
How it was run: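 Measured by ELISA: ICAM-1 expressed by primary human bronchial epithelial cells 24 h after compound treatment, with upward-direction fitting versus DMSO vehicle.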

[19] = read-out: Interferon-inducible T-cell alpha chemoattractant (ITAC), CXCL11 (gene 6373); assay: BSK_BE3C_ITAC: BioMAP Diversity Plus: BE3C Assay for Interferon-inducible T-cell alpha chemoattractant (ITAC) Biomarker Activity (AID 2284279); conditions: primary human bronchial epithelial cells
How it was run: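 ELISA for I-TAC in primary human bronchial epithelial cultures 24 h post-treatment, fitted relative to DMSO baseline in positive direction. Cytotoxicity checked in parallel cultures by sulforhodamine B protein staining.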

[20] = read-out: Interleukin-8 (IL8), CXCL8 (gene 3576); assay: BSK_BE3C_IL8: BioMAP Diversity Plus: BE3C Assay for Interleukin-8 (IL8) Biomarker Activity (AID 2284280); conditions: primary human bronchial epithelial cells
How it was run: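 IL-8 signal gain, normalised to DMSO vehicle, was scored after a 24 h chemical exposure of primary human bronchial epithelial cells, with detection by ELISA.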

[21] = read-out: Epidermal growth factor receptor (EGFR), EGFR (gene 1956); assay: BSK_BE3C_EGFR: BioMAP Diversity Plus: BE3C Assay for Epidermal growth factor receptor (EGFR) Biomarker Activity (AID 2284281); conditions: primary human bronchial epithelial cells
How it was run: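 Compound is added to human bronchial epithelial cells, cells incubate 24 h, then EGFR is detected by ELISA. Values reflect positive-direction fitting relative to DMSO.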

KRT18 (gene 3875) = assay: BSK_BE3C_Keratin818: BioMAP Diversity Plus: BE3C Assay for Keratin 818 Biomarker Activity (AID 2284282); conditions: primary human bronchial epithelial cells
How it was run: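 BE3C: human bronchial epithelial primary cells, 24 h exposure, Keratin 8/18 ELISA; DMSO = negative control/baseline; cytotoxicity by parallel SRB stain (0.1% SRB after 10% TCA fixation, 560 nm).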

[22] = read-out: Matrix Metallopeptidase 9 (MMP9), MMP9 (gene 4318); assay: BSK_BE3C_MMP9: BioMAP Diversity Plus: BE3C Assay for Matrix Metallopeptidase 9 (MMP9) Biomarker Activity (AID 2284283); conditions: primary human bronchial epithelial cells
How it was run: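 Human primary bronchial epithelial cells in the BE3C system were dosed with compound for 24 h. MMP-9 was measured by ELISA, and the positive-direction response was fitted relative to DMSO as baseline. Parallel SRB staining gauged cytotoxicity.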

[23] = read-out: Plasminogen activator inhibitor-1 (PAI1), SERPINE1 (gene 5054); assay: BSK_CASM3C_PAI1: BioMAP Diversity Plus: CASM3C Assay for Plasminogen activator inhibitor-1 (PAI1) Biomarker Activity (AID 2284284); conditions: primary human coronary artery smooth muscle cells;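 also: PAI-1 protein level measured by ELISA 24 h after dosing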
[24] = read-out: Monocyte Chemoattractant Protein-1 (MCP1), CCL2 (gene 6347); assay: BSK_hDFCGF_MCP1: BioMAP Diversity Plus: hDFCGF Assay for Monocyte Chemoattractant Protein-1 (MCP1) Biomarker Activity (AID 2284285); conditions: primary human foreskin fibroblasts
How it was run: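 Human foreskin fibroblasts (hDFCGF system) were exposed to compound and secreted MCP-1 was measured by ELISA after 24 hours. Activity was fitted relative to DMSO. Cytotoxicity was checked by SRB total-protein staining in parallel cultures.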

[25] = read-out: Intercellular Adhesion Molecule 1 (ICAM1), ICAM1 (gene 3383); assay: BSK_hDFCGF_ICAM1: BioMAP Diversity Plus: hDFCGF Assay for Intercellular Adhesion Molecule 1 (ICAM1) Biomarker Activity (AID 2284287); conditions: primary human foreskin fibroblasts
How it was run: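 Primary human foreskin fibroblasts (hDFCGF system) dosed with chemical; ICAM-1 quantified by ELISA at 24 h relative to DMSO. Parallel SRB total-protein staining to assess overt cytotoxicity.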

[26] = read-out: TIMP metallopeptidase inhibitor 2 (TIMP2), TIMP2 (gene 7077); assay: BSK_hDFCGF_TIMP2: BioMAP Diversity Plus: hDFCGF Assay for TIMP metallopeptidase inhibitor 2 (TIMP2) Biomarker Activity (AID 2284289); conditions: primary human foreskin fibroblasts
How it was run: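 Primary human foreskin fibroblasts in the hDFCGF system, dosed for 24 h; TIMP-2 level measured by ELISA, fitted in the positive direction against DMSO; cytotoxicity checked in parallel by sulforhodamine B total protein staining.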

[27] = read-out: Thrombomodulin, THBD (gene 7056); assay: BSK_LPS_Thrombomodulin: BioMAP Diversity Plus: LPS Assay for Thrombomodulin Biomarker Activity (AID 2284296); conditions: primary human HUVEC with PBMC
How it was run: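 Human umbilical vein endothelial cells co-cultured with PBMC and stimulated with LPS; cell-surface thrombomodulin measured by ELISA 24 hours after compound. Gain or loss versus DMSO; cytotoxicity checked by SRB staining in parallel cultures.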

CD69, CD69 (gene 969) = assay: BSK_LPS_CD69: BioMAP Diversity Plus: LPS Assay for CD69 Biomarker Activity (AID 2284303); conditions: primary human HUVEC with PBMC
How it was run: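 Human umbilical vein endothelial cells co-cultured with PBMC under LPS stimulation, chemical exposure 24 h; cell-surface CD69 measured by ELISA and fitted in the positive direction versus DMSO.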

Measured: AC50

CCCC[N+](CCCC)(CCCC)CCCC
active: [1] 9.59 µM | [2] 9.27 µM | [3] 9.71 µM | [4] 23.2 µM | [6] 5.6 µM | [7] 6.81 µM | [8] 0.00953 µM | [9] 2.98 µM | [10] 9.18 µM
inactive: all other assays above
